# Measurements as given in PubChem BioAssay AID2401 (Southern Research Specialized Biocontainment Screening …, 2010).
# Among all 2,200 compounds or so, about 530 (24%) were called active.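 The calls were made as follows: active = inhibition above a set limit at one or more concentrations of the dose series; inactive = inhibition under that limit at every dose.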 These entries were drawn from the full list. Potency and affinity values are given separately.
# Assay: S. Typhimurium nonspecific reporter signal inhibition – Salmonella Typhimurium, GFP fluorescence, counter-screen for PhoP regulon inhibitor project, dose response (AID 2401);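 also: S. typhimurium with Mg-insensitive nmpC-GFP reporter grown at 10 µM Mg2+; drop in reporter fluorescence reflects general culture growth inhibition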
# Details: 4 h; series mostly up to 150 µM; inhibition: at the top concentration
row,Compound,inhibition
1,CCCc1cc(-c2nc(N)ncc2-c2ccc3c(c2)OCCCO3)c(O)cc1OC,-6.75% (inactive)
2,O=S(=O)(c1ccc(S(=O)(=O)N2CCN(C/C=C/c3ccccc3)CC2)cc1)N1CCCC1,-7.27% (inactive)
3,c1ccc(CNc2nc(N3CCN(Cc4ccccc4)CC3)nc3ccccc23)cc1,15.1% (inactive)
4,CCN1CCN(c2oc(COc3ccc(Cl)cc3)nc2C#N)CC1,-11.3% (inactive)
5,COc1ccc(NC(=O)C(Sc2nnc(-c3ccncc3)n2-c2ccccc2C)c2ccccc2)cc1Cl (stereo unspecified),39.3% (inactive)
6,Cc1ccc(S(=O)(=O)NC2c3cccc4cccc(c34)C2Sc2n[nH]c(N)n2)cc1 (stereo unspecified),-1.11% (inactive)
7,Cc1ccc(S(=O)(=O)N2C(=O)CCC2C(=O)N2CCN(C)CC2)cc1 (stereo unspecified),-6.94% (inactive)
8,Cc1cccc(C=Nc2ccc3c(c2)oc2ccccc23)c1O,2.82% (inactive)
9,COc1ccc2cc(C)c3nnc(SCC(=O)Nc4nc(-c5ccccc5)cs4)n3c2c1,-14.2% (inactive)
10,c1ccc2cc(CSCc3nc4ccccc4[nH]3)ccc2c1,21.6% (inactive)
11,CN(C(=O)c1ccc2c(c1)OCO2)C1(C(=O)NC2CCCCC2)CCCCC1,-27.6% (inactive)
12,CC(=O)Nc1ccc(C(=O)Nc2nc(-c3cc(C)n(Cc4ccccc4)c3C)cs2)cc1,17.5% (inactive)
13,O=C(CSc1nc2ccccc2o1)Nc1ccc(N2CCOCC2)c(Cl)c1,10.2% (inactive)
14,N#Cc1nc(-c2ccco2)oc1NCCCN1CCOCC1,-4.28% (inactive)
15,N#C/C(=C\c1c(Cl)cccc1Cl)c1nc2ccccc2[nH]1,-16.6% (inactive)
16,S=C(NN=C1C2CC3CC(C2)CC1C3)Nc1ccccc1,-8.54% (inactive)
17,C=CCNc1ncnc2c1[nH]c1ccc(C)cc12,37% (inactive)
18,Cc1ccc2[nH]c3c(NCc4ccccc4)ncnc3c2c1,-8.46% (inactive)
19,COc1cccc(-c2nnc(SCC(=O)Nc3ccc(OC)c(OC)c3)n2N)c1,8.89% (inactive)
20,Cc1ccc(C=Nc2ccccc2C(N)=O)s1,19.4% (inactive)
21,CC1(C)CC(=O)C=C(Nc2ccc(Br)cn2)C1,-21.7% (inactive)
22,Cc1ccc(NC(=S)NCc2cccnc2)cc1,-17.2% (inactive)
23,S=C(NCc1cccnc1)Nc1cccc(Cl)c1,8.84% (inactive)
24,OC(COCc1cccs1)CN1CCN(c2ccccn2)CC1 (stereo unspecified),-21.3% (inactive)

row,Compound,inhibition
1,Cc1oc(CC(C)C)c(CN)c1C(=O)O,-14.3% (inactive)
2,Cc1nc(N)sc1Cc1ccc2c(c1)OCO2,24.2% (inactive)
3,CC(=O)Nc1cccc(OCC(=O)Nc2ccc(F)cc2)c1,-31.6% (inactive)
4,CC(=O)Nc1cccc(OC(=O)c2ccoc2C)c1,-30.2% (inactive)
5,CCN(CC)c1nc2n(c(=O)n1)CCO2,-33.8% (inactive)
6,Cc1ccccc1Nc1nc(-c2sc(NC(=O)c3cccc(Cl)c3)nc2C)cs1,17% (inactive)
7,Cc1cc(O)ccc1Nc1nc2ccccc2nc1Nc1ccc(O)cc1C,33.7% (inactive)
8,Cc1ccc(O)c(-c2cc(-c3cccc(F)c3)n[nH]2)c1,27.2% (inactive)
9,C=CCNC(=O)C(=O)NN=C1CCN(C)CC1,-26.4% (inactive)
10,N#CCOC(=O)c1sccc1-n1cccc1,-11.9% (inactive)
11,O=C(Cc1ccccc1)Nc1cccc(N2C(=O)C=CC2=O)c1,30.8% (inactive)
12,Cc1ccc(C2NNC(=O)C2NC(=O)c2ccccc2)cc1 (stereo unspecified),-23.9% (inactive)
13,Cc1ccc(-c2nnn(CC(=O)Nc3ccccc3-c3ccccc3)n2)c(-n2cnnn2)c1,1.9% (inactive)
14,Cc1cc(Nc2ccc(Cl)cc2)nc(N)n1,32.1% (inactive)
15,CC(C)(C)c1nn(-c2ccccc2)c2[nH]c(=O)c(CNCc3ccco3)cc12,-17.9% (inactive)
16,CC1(C)SC(=S)N(NC(=O)Nc2ccccc2)C1N(O)C(=O)Nc1ccccc1 (stereo unspecified),-13.4% (inactive)
17,Cc1ccc(Nc2cc(C)nc3nc(C)nn23)cc1,-17.3% (inactive)
18,COc1ccc2c(c1)cc1n2CCN2CCCN=C12,13.7% (inactive)
19,O=P(Cc1cc[n+]([O-])cc1)(c1ccccc1)c1ccccc1,-29.2% (inactive)
20,CCOC(=O)CCCNC(=O)COC(=O)CCC(=O)c1ccc(F)cc1,3.03% (inactive)
21,CCCCn1cnc2c(cnn2-c2ccc(F)cc2)c1=O,-17.3% (inactive)
22,Cc1cccnc1NC(=O)CCCN1C(=O)c2ccccc2C1=O,6.01% (inactive)
23,O=C(CCN1C(=O)COc2ccccc21)NCCN1CCOCC1,-16.8% (inactive)
24,COc1cccc(/C=N/n2c(C)nc3ccccc32)c1OC,-14% (inactive)

row,Compound,inhibition
1,Cc1ccc(-n2c(C)cc(-c3csc(N)n3)c2C)cc1,39.9% [at 75 µM] (inactive)
2,Cc1cc(-c2csc(N)n2)c(C)n1C,23.3% (inactive)
3,NC(N)=Nc1nc(C2COc3ccccc3O2)cs1 (stereo unspecified),35.6% (inactive)
4,Nc1nc(-c2ccc(Br)cc2)cs1,-12.1% (inactive)
5,CN(C(=O)C1CCOC1)c1nnc(-c2ccccn2)s1 (stereo unspecified),-15.8% (inactive)
6,COc1ccc(-c2cc(C(=O)Nc3cc(C)n(Cc4ccc(Cl)cc4)n3)no2)cc1OC,-13.3% (inactive)
7,COc1cc(S(=O)(=O)N2CCCCC2)ccc1NC=O,-0.23% (inactive)
8,CC1(C)CC2CC(C)(CN2C(=O)COC(=O)c2n[nH]c(=O)c3ccccc23)C1 (stereo unspecified),-15.4% (inactive)
9,O=C1Nc2ccccc2C12OCC1(CO2)COC2(OC1)C(=O)Nc1ccccc12 (stereo unspecified),15.1% (inactive)
10,NCCCCCc1nnc(SCc2ccc(Cl)cc2Cl)o1,16.6% (inactive)
11,O=C(Nc1ccc(O)cc1)c1cc2n(n1)C(C(F)(F)F)CC(c1ccco1)N2 (stereo unspecified),-2.81% (inactive)
12,O=C(c1cc(-c2cccs2)nc2ccccc12)N1CCN(c2ccccc2O)CC1,16.9% (inactive)
13,O=C(O)CCc1nn2c3ccccc3n(CCN3CCCCC3)c2nc1=O,-3.63% (inactive)
14,Cc1ccc(Nc2cc(=O)[nH]c(=O)[nH]2)c(C)c1,24.1% (inactive)
15,O=C(O)C1CCC(N2C(=O)C3CCCCC3C2=O)CC1 (stereo unspecified),-2.47% (inactive)
16,Cc1cc(C(=O)CSc2nnnn2C)c(C)n1-c1ccc2c(c1)OCCO2,-3.11% (inactive)
17,Cc1ccc(-c2cc(C(=O)Nc3nccs3)c3ccccc3n2)o1,15.4% (inactive)
18,O=C(OCc1ccccc1)Oc1cncc(C(=O)O)c1,3.03% (inactive)
19,C=COC(=O)CSc1snc(SCC(=O)OC)c1C#N,-0.38% (inactive)
20,C=CCSc1ncnc2sc(C)c(C)c12,2.54% (inactive)
21,COc1ccc(NC(=O)CCNS(=O)(=O)c2ccc3c(c2)CCC(=O)N3)cc1,-5.16% (inactive)
22,CN1CCCC(OC(=O)c2ccc3c(c2)OCCO3)C1 (stereo unspecified),-6.95% (inactive)
23,N#Cc1ccc(N=c2ssnc2Cl)cc1,-3.37% (inactive)
24,CC(C)(C)n1ncc2c(=O)n(CC(=O)Nc3ccc4c(c3)OCO4)cnc21,0.07% (inactive)

row,Compound,inhibition
1,Cc1ccccc1Cn1c(=N)n(CC(=O)c2ccco2)c2ccccc21,-25% (inactive)
2,N=c1n(CC(=O)c2ccc([N+](=O)[O-])cc2)c2ccccc2n1Cc1ccccc1,-6.91% (inactive)
3,Cc1ccc(/C=C/c2ccc(=O)n(Cc3ccccc3Cl)n2)cc1,-10.7% (inactive)
4,COc1ccc(-n2c(=O)c3ccccc3n(CC(=O)Nc3cc(C)on3)c2=O)cc1OC,-20.3% (inactive)
5,Cc1cc(-c2c(C)n([O-])c(C)c(C)[n+]2=O)ccc1F,-19% (inactive)
6,CCOC(=O)c1c(-c2ccc(C)o2)csc1N,-7.66% (inactive)
7,CCOC(=O)c1ccccc1C(=O)N1CCOCCOCCOCC1,-15.8% (inactive)
8,COc1ccc(C(=O)Nn2c(SCC(=O)N3CCC(C)CC3)nc3ccccc3c2=O)cc1,-0.43% (inactive)
9,Cc1ccc2nc(C)c(CN3CCN(c4ccc([N+](=O)[O-])cc4Cl)CC3)n2c1,12.8% (inactive)
10,Cc1ccc(NS(=O)(=O)c2ccc(N3C(=O)CCC3=O)cc2)cc1,-30.7% (inactive)
11,O=S(=O)(Nc1ccc2c(c1)nc1n2CCN(Cc2ccccc2)C1)c1ccc(F)cc1,-2.47% (inactive)
12,CSc1cccc(NC(=O)COc2cccc3ccccc23)c1,6.13% (inactive)
13,O=S(=O)(NC1=NCCCCC1)c1cccs1,-13.8% (inactive)
14,O=C1CSc2ccccc2N1Cc1ccc(F)cc1,-25.6% (inactive)
15,O=C(c1ccccc1S(=O)(=O)NCc1ccccc1)N1CCCC1,-22.7% (inactive)
16,COc1ccc(C2CC(c3ccccc3)=NN2c2ccc(/C=N/NC(=O)c3ccncc3)cc2)cc1 (stereo unspecified),16.4% (inactive)
17,NC(=O)c1c(N)sc2c1CCCCC2,12.1% (inactive)
18,CCOC(=O)C1=C(C)NC(=S)NC1c1ccc(OC(=O)c2ccco2)cc1 (stereo unspecified),-2.57% (inactive)
19,Cn1c(C(O)c2ccc(Br)cc2)nc(Cl)c1Cl (stereo unspecified),-2.83% (inactive)
20,CN(C)C=NC(=O)c1[nH]c2ccc(Cl)cc2c1-c1ccccc1,-5.43% (inactive)
21,Clc1ccc(OCCN2CCN(c3ncnc4sccc34)CC2)cc1,-6.81% (inactive)
22,N[C@H](CSCc1ccccc1)C(=O)Nc1ccc([N+](=O)[O-])cc1,-8.41% (inactive)
23,O=C(Cc1ccc(Cl)cc1)NNS(=O)(=O)c1ccc([N+](=O)[O-])cc1,0% (inactive)
24,O=C(O)CCCCCN1C(=O)c2ccc(C(=O)O)cc2C1=O,-20.1% (inactive)

row,Compound,inhibition
1,CCOC(=O)c1c(C)[nH]c(C)c1C(=O)CSc1ncccn1,-16.1% (inactive)
2,COc1ccc(NC(=O)CSc2nccn2-c2ccccc2)cc1,-15.4% (inactive)
3,COc1cc(OC)c(NC(=O)Nc2ccc(OC)c(OC)c2)cc1Cl,10.1% (inactive)
4,O=[N+]([O-])c1nn(-c2cccc(Cl)c2)n(O)c1=NCc1cccnc1,5.14% (inactive)
5,O=c1c(Cl)c(Cl)cnn1-c1ccccc1,18.9% (inactive)
6,CC1(C)CC(=O)C(C=Nc2ccc(Cl)cn2)=C(O)C1,7.22% (inactive)
7,Cn1cccc1CC(=O)NNC(=S)Nc1ccc(Cl)cc1,8.8% (inactive)
8,Cc1cn([C@H]2C[C@H](N=[N+]=[N-])[C@@H](CO)O2)c(=O)[nH]c1=O,-4.31% (inactive)
9,Cc1c(C)n(Cc2ccccc2)c2ncnc(NN)c12,9.09% (inactive)
10,CCOCc1nnc(NC(=O)COC)s1,-6.16% (inactive)
11,O=c1c2ccccc2nnn1Cc1ccccn1,4.75% (inactive)
12,c1ccc(Oc2cc(-c3ccccc3)ncn2)cc1,-7.11% (inactive)
13,Oc1ccccc1NCC(O)Cn1ccc2ccccc21 (stereo unspecified),15.1% (inactive)
14,Cc1ccc2nc(Cc3ccc(N)cc3)[nH]c2c1,29.3% (inactive)
15,CCOc1ccc(S(=O)(=O)Nc2ccc(C(=O)N/N=C/c3c(C)nn(-c4ccccc4)c3N3CCCC3)cc2)cc1,17.9% (inactive)
16,COc1ccccc1NS(=O)(=O)c1cccc(C(=O)N/N=C/c2c(C)nn(-c3ccccc3)c2N2CCCC2)c1,6.1% (inactive)
17,Cc1ccc(C(=O)N/N=C/c2ccc([N+](=O)[O-])s2)cc1,-4.76% (inactive)
18,O=C(NC(=S)N1CCN(c2c(Cl)cccc2[N+](=O)[O-])CC1)c1cccs1,-24% (inactive)
19,O=C(c1ccccc1)c1nc2ccccc2n(CCCn2c(=O)c(C(=O)c3ccccc3)nc3ccccc32)c1=O,-19.2% (inactive)
20,CCc1cccc(C)c1NC(=S)NCc1cccn1C,21.8% (inactive)
